# Measured values from PMC9911399, “Two distinct binding modes provide the RNA-binding protein RbFox with extraordinary sequence specificity”.
# Positions count from the first letter of the chain named. In all, about 16,000 sequences were measured (“ka relative to ugcaugu”: median about 0.0091, highest 2% from about 0.032 on). The sample holds the highest values, similar sequences and a random draw of the others, so the mix is not that of the screen.
# T1: RBFOX1 RRM (Homo sapiens, UniProt Q9NWB1 109-208)
# T1 sequence: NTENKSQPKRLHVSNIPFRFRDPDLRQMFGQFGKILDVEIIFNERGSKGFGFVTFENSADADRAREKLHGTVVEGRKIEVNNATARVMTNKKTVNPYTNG
# B1: GCUUGAU (DNA:RNA)
# RNA: GGGAGACCGGAAUUCAGAUUGUCCGCUUGAUUUAAAUCCCGUCGUAGCCACCA
# DNA 1: CAATCTGAATTCCGGTCTCCC
# DNA 2: TGGTGGCTACGACGGGATT
# B2: UACUGGA (DNA:RNA)
# RNA: B1 RNA with G25U, C26A, U27C, A30G, U31A
# DNA 1: CAATCTGAATTCCGGTCTCCC
# DNA 2: TGGTGGCTACGACGGGATT
# B3: UCGUGAG (DNA:RNA)
# RNA: B1 RNA with G25U, U27G, U31G
# DNA 1: CAATCTGAATTCCGGTCTCCC
# DNA 2: TGGTGGCTACGACGGGATT
# B4: UGGCCGA (DNA:RNA)
# RNA: GGGAGACCGGAAUUCAGAUUGUCCUGGCCGAUUAAAUCCCGUCGUAGCCACCA
# DNA 1: CAATCTGAATTCCGGTCTCCC
# DNA 2: TGGTGGCTACGACGGGATT
# B5: UGGCCGC (DNA:RNA)
# RNA: B4 RNA with A31C
# DNA 1: CAATCTGAATTCCGGTCTCCC
# DNA 2: TGGTGGCTACGACGGGATT
# B6: UGGCCUG (DNA:RNA)
# RNA: B4 RNA with G30U, A31G
# DNA 1: CAATCTGAATTCCGGTCTCCC
# DNA 2: TGGTGGCTACGACGGGATT
# B7: UGUGGCC (DNA:RNA)
# RNA: B1 RNA with G25U, C26G, U28G, A30C, U31C
# DNA 1: CAATCTGAATTCCGGTCTCCC
# DNA 2: TGGTGGCTACGACGGGATT
# B8: UGGCCUC (DNA:RNA)
# RNA: B4 RNA with G30U, A31C
# DNA 1: CAATCTGAATTCCGGTCTCCC
# DNA 2: TGGTGGCTACGACGGGATT
# B9: UGGCCGG (DNA:RNA)
# RNA: B4 RNA with A31G
# DNA 1: CAATCTGAATTCCGGTCTCCC
# DNA 2: TGGTGGCTACGACGGGATT
# B10: UGCGGUG (DNA:RNA)
# RNA: B4 RNA with G27C, C28G, C29G, G30U, A31G
# DNA 1: CAATCTGAATTCCGGTCTCCC
# DNA 2: TGGTGGCTACGACGGGATT
# B11: CAUGUGG (DNA:RNA)
# RNA: B1 RNA with G25C, C26A, U28G, G29U, A30G, U31G
# DNA 1: CAATCTGAATTCCGGTCTCCC
# DNA 2: TGGTGGCTACGACGGGATT
# B12: GCUACAC (DNA:RNA)
# RNA: B1 RNA with U28A, G29C, U31C
# DNA 1: CAATCTGAATTCCGGTCTCCC
# DNA 2: TGGTGGCTACGACGGGATT
# B13: CAAUAAC (DNA:RNA)
# RNA: B1 RNA with G25C, C26A, U27A, G29A, U31C
# DNA 1: CAATCTGAATTCCGGTCTCCC
# DNA 2: TGGTGGCTACGACGGGATT
# B14: CGAGGGG (DNA:RNA)
# RNA: B4 RNA with U25C, G27A, C28G, C29G, A31G
# DNA 1: CAATCTGAATTCCGGTCTCCC
# DNA 2: TGGTGGCTACGACGGGATT
# B15: AAUAUAG (DNA:RNA)
# RNA: B1 RNA with G25A, C26A, U28A, G29U, U31G
# DNA 1: CAATCTGAATTCCGGTCTCCC
# DNA 2: TGGTGGCTACGACGGGATT
# B16: GCUGCUA (DNA:RNA)
# RNA: B1 RNA with U28G, G29C, A30U, U31A
# DNA 1: CAATCTGAATTCCGGTCTCCC
# DNA 2: TGGTGGCTACGACGGGATT
# B17: UGAGUCU (DNA:RNA)
# RNA: B4 RNA with G27A, C28G, C29U, G30C, A31U
# DNA 1: CAATCTGAATTCCGGTCTCCC
# DNA 2: TGGTGGCTACGACGGGATT
# B18: UGGAUUC (DNA:RNA)
# RNA: B4 RNA with C28A, C29U, G30U, A31C
# DNA 1: CAATCTGAATTCCGGTCTCCC
# DNA 2: TGGTGGCTACGACGGGATT
# B19: UGGAAUC (DNA:RNA)
# RNA: B4 RNA with C28A, C29A, G30U, A31C
# DNA 1: CAATCTGAATTCCGGTCTCCC
# DNA 2: TGGTGGCTACGACGGGATT
# B20: UGGAGGC (DNA:RNA)
# RNA: B4 RNA with C28A, C29G, A31C
# DNA 1: CAATCTGAATTCCGGTCTCCC
# DNA 2: TGGTGGCTACGACGGGATT
# B21: UGGAUGC (DNA:RNA)
# RNA: B4 RNA with C28A, C29U, A31C
# DNA 1: CAATCTGAATTCCGGTCTCCC
# DNA 2: TGGTGGCTACGACGGGATT
# B22: UGGAUGG (DNA:RNA)
# RNA: B4 RNA with C28A, C29U, A31G
# DNA 1: CAATCTGAATTCCGGTCTCCC
# DNA 2: TGGTGGCTACGACGGGATT
# B23: UCCUGGA (DNA:RNA)
# RNA: B1 RNA with G25U, U27C, A30G, U31A
# DNA 1: CAATCTGAATTCCGGTCTCCC
# DNA 2: TGGTGGCTACGACGGGATT
# B24: UGGAUGA (DNA:RNA)
# RNA: B4 RNA with C28A, C29U
# DNA 1: CAATCTGAATTCCGGTCTCCC
# DNA 2: TGGTGGCTACGACGGGATT
# B25: UGGAGUC (DNA:RNA)
# RNA: B4 RNA with C28A, C29G, G30U, A31C
# DNA 1: CAATCTGAATTCCGGTCTCCC
# DNA 2: TGGTGGCTACGACGGGATT
# B26: UGAUGGA (DNA:RNA)
# RNA: B4 RNA with G27A, C28U, C29G
# DNA 1: CAATCTGAATTCCGGTCTCCC
# DNA 2: TGGTGGCTACGACGGGATT
# B27: UGCUGGA (DNA:RNA)
# RNA: B4 RNA with G27C, C28U, C29G
# DNA 1: CAATCTGAATTCCGGTCTCCC
# DNA 2: TGGTGGCTACGACGGGATT
# B28: UGGAUUG (DNA:RNA)
# RNA: B4 RNA with C28A, C29U, G30U, A31G
# DNA 1: CAATCTGAATTCCGGTCTCCC
# DNA 2: TGGTGGCTACGACGGGATT
# Target: T1, RBFOX1 RRM
# Experiment: EMSA; HiTS-Eq, 1 nM pool, 10 min; buffer printed only for the single-RNA assays: 10 mM Tris pH 7.5, 150 mM NaCl, 3.4 mM EDTA, 0.001% NP-40, 30 C
# Settings: tags: His6 N-terminal (pET28a); label: 5' 32P
# Outline: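 A pool of RNA with 7 randomized nucleotides, 5′-radiolabelled and with DNA-annealed flanks, was equilibrated at 1 nM for 10 min in 50 µL with purified RbFox RRM, wild type or mutant, across increasing protein concentrations. Free RNA was separated by 8% native PAGE, excised, reverse-transcribed, barcoded by PCR and sequenced. Relative association constants were obtained from read-count changes of each RNA species versus the control reaction and normalised to the cognate motif.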
row,Binder,binding signal
1,B1,0.0264 KA relative to UGCAUGU
2,B2,0.00358 KA relative to UGCAUGU
3,B3,0.00953 KA relative to UGCAUGU
4,B4,0.0244 KA relative to UGCAUGU
5,B5,0.0225 KA relative to UGCAUGU
6,B6,0.0426 KA relative to UGCAUGU
7,B7,0.0234 KA relative to UGCAUGU
8,B8,0.0279 KA relative to UGCAUGU
9,B9,0.0318 KA relative to UGCAUGU
10,B10,0.0288 KA relative to UGCAUGU
11,B11,0.00494 KA relative to UGCAUGU
12,B12,0.00819 KA relative to UGCAUGU
13,B13,0.00247 KA relative to UGCAUGU
14,B14,0.00639 KA relative to UGCAUGU
15,B15,0.00237 KA relative to UGCAUGU
16,B16,0.0167 KA relative to UGCAUGU
17,B17,0.0175 KA relative to UGCAUGU
18,B18,0.0192 KA relative to UGCAUGU
19,B19,0.0233 KA relative to UGCAUGU
20,B20,0.0186 KA relative to UGCAUGU
21,B21,0.0582 KA relative to UGCAUGU
22,B22,0.0304 KA relative to UGCAUGU
23,B23,0.00715 KA relative to UGCAUGU
24,B24,0.0437 KA relative to UGCAUGU
25,B25,0.0349 KA relative to UGCAUGU
26,B26,0.00526 KA relative to UGCAUGU
27,B27,0.0106 KA relative to UGCAUGU
28,B28,0.0448 KA relative to UGCAUGU
